# Mtb MenB inh: blocks the Mycobacterium tuberculosis MenB enzyme; P9WNP5; AID 540299; inhibition, % (concentration not given with the values); hit rate 0.43% among 100,000; MenB enzyme assay, absorbance read-out; in the data active = inhibition above about 21%, passing the limit was not always enough
# AID504770: E. coli YBA685 growth inhibition, screen for V. cholerae RctB inhibitors | E. coli YBA685 rctB-dependent plasmid, OD600 growth, 3 h; hits give low values | z-score (test concentration not listed) | hit rate 0.27% among 130,000 | AID 504770; in the data active = z-score below about -2, passing the limit was not always enough
# MbtI inh: inhibitors of Mycobacterium tuberculosis siderophore enzyme MbtI; P9WFX0; purified MbtI enzyme, fluorescence intensity read-out; inhibition, % (no concentration beside the values); hit rate 0.89% among 100,000; AID 493033; in the data active = inhibition mostly above about 56%, no sharp cut-off; inactive = mostly below about 77%
# Polio RdRp inh: inhibitors of poliovirus RNA polymerase binding and polymerization. P03300. poliovirus polymerase elongation, fluorescence polarization; hits give low values. % elongation, % (compound at 16.7 µg/mL). hit rate 0.66% among 150,000. AID 588519; in the data active = % elongation below about 90%
# Target sequence (P03300 1749-2209 limits assumed): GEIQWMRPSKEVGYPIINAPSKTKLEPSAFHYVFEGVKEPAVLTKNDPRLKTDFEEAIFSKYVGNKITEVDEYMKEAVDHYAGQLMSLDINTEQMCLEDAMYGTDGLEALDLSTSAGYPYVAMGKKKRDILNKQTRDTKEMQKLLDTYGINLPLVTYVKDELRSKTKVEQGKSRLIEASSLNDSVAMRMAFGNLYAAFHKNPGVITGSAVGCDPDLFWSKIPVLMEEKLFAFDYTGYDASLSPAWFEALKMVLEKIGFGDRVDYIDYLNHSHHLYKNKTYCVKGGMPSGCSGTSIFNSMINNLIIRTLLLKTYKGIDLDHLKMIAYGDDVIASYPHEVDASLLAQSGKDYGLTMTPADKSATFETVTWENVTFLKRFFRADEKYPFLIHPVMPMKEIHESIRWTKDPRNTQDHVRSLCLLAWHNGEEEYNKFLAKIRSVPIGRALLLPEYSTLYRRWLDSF
# Starred values were filed as active, the others as inactive; i = inactive; x = no result given. Most compounds without a hit are left out; they make up all but 1.4% or so of the library.
SMILES,Mtb MenB inh,AID504770,MbtI inh,Polio RdRp inh
CCOc1ccc(C2C(C(=O)OC)=CN(CC(C)C)C=C2C(=O)OC)cc1OC,-78,0.65,-184,102
CCN1CCc2c(sc(=NC(=O)c3ccc(F)cc3)n2C(=O)c2ccc(F)cc2)C1,-13,-2.1,93,65*
CC(C)CNc1nc(-c2ccccc2)cs1,-50,-0.8,91*,102
CC1=CC(C)=NC2Nc3c(C)cc(C)cc3C(=N)C12 (centres undefined),-279,0.05,52,86*
O=C1C=CC(=O)N1c1cccc(Cl)c1,4,-4*,100*,103
COc1ccc(Cl)cc1-n1nnc(-c2nc(-c3ccccc3)no2)c1C,x,x,x,102
COCCNC(=S)N1CCC(C(=O)c2ccc(F)cc2)CC1,37*,0.25,-2,103
N#Cc1cccc(C#N)c1Oc1ccc(S(=O)(=O)N2CCCCC2)cc1,10,-0.25,7,102
O=C(O)CCn1ccnc1,-38,-0.4,-5,100
O=c1[nH][nH]c(=S)n1CCc1ccccc1,-13,-0.55,68*,93
CCCCC(=O)Nc1ccc(NCc2ccc(C)s2)cc1,-5,0.25,8,105
O=C(CCS(=O)(=O)c1ccccc1)N(Cc1ccccn1)c1nc2ccccc2s1,-6,1.4,71*,104
COc1cccc(CNC(=O)C2CCCN(c3nnc(-n4c(C)ccc4C)s3)C2)c1 (centres undefined),x,x,x,104
Cc1cc(C)c(C(=O)O)c(=O)[nH]1,-7,0.6,12,106
O=C(CSc1ncc(C(F)(F)F)cc1Cl)N1CCNC1=O,3,1.2,58*,104
CC(C)(C)NCc1ccc(-c2ccccc2)o1,12,0.05,8,100
S=c1sc2ccccc2n1CN1CCOCC1,24,-1.2,90*,99
CCN(CC)Cc1cc(O)c(CN(CC)CC)cc1O,x,0.35,94*,98
S=C(S)N1CCCCC1,x,-5.2*,x,x
C/C(=C/C(=O)O)C(=O)Nc1nc(-c2cccs2)cs1,-10,0.15,72*,x
Cc1cc(C)c2c(=O)n(C(=O)c3cccs3)sc2n1,16,-0.6,100*,121
NC(=O)CN(C1CCCCC1)S(=O)(=O)c1ccc(Br)cc1,41*,-0.2,i,99
N=C(N)c1cccc(NC(=O)Nc2cccc(C(=N)N)c2)c1,-46,1.4,x,88*
Cc1cccc(/C=N/NC(=O)c2ccccn2)c1O,-78,-2.3*,-6,104
Brc1cc(Br)cc(CN2CCOCC2)c1,x,0.25,x,x
SMILES,Mtb MenB inh,AID504770,MbtI inh,Polio RdRp inh
COc1cccc(N2CC(NC(=O)/C=C\c3ccc4c(c3)OCO4)CC2=O)c1 (centres undefined),x,x,x,81*
CC1(C)Nc2ccccc2C(=O)N1c1ccccc1,43*,0.75,90,102
CCc1cccc(NC(=O)CN(C2=NC3CS(=O)(=O)CC3S2)c2cccc(C)c2)c1 (centres undefined),-11,-2.5*,-5,100
CCn1cc(C(=O)O)c(=O)c2cc(F)c(F)cc21,-27,-1.4,-211,100
Cc1nc2c3ccccc3nc(NNC(=O)CCC(=O)N3CCN(c4ccccc4F)CC3)n2n1,x,x,x,92
O=C(Nc1ccc(-c2nc3ccccc3[nH]2)cc1)c1ccc(-c2ccccc2)cc1,-48,0.45,-9,101
CC1=C(C)CC(C(=O)Nc2cccc(C)c2C)C(C(=O)O)C1 (centres undefined),7,0.1,x,104
O=Nc1sc2ccc3ccccc3c2c1O,-5,0.1,69*,95
CCOc1ccc(C(=O)c2c(N)c(-c3nc(-c4ccc5c(c4)OCO5)cs3)c3ccccn23)cc1,x,x,x,105
CCOC(=O)c1c(CSC(=N)N)n(-c2ccc(OC)cc2)c2cc(Br)c(OC(C)=O)cc12,-53,-0.35,23,100
CC1=CC(=O)C(CCOCCC2=CC(=O)C(C)=CC2=O)=CC1=O,-4,0.75,100*,101
O=C1C2C3c4ccccc4C(c4ccccc43)C2C(=O)N1Cc1ccco1 (centres undefined),23*,1.2,-1,101
COc1ccc(CCNc2nc(C)cc(=O)[nH]2)cc1OC,x,-0.4,-6,x
CCS(=O)(=O)Nc1cccc(C2=NN(S(=O)(=O)CC)C(c3ccccc3)C2)c1 (centres undefined),-4,-0.2,7,100
COC(=O)C1=NOC2C(=O)N(c3ccccc3)C(=O)C12 (centres undefined),x,-1.4,-3,x
CC1=CC(=NC(=O)c2ccco2)C(C)=CC1=O,-16,0.4,100*,102
COc1ccccc1NS(=O)(=O)c1ccc2oc(=S)n(CN(C)CCC#N)c2c1,-18,-0.3,5,85*
O=C(NCCN1CCOCC1)c1nc(-c2ccc(Cl)cc2)n2c1CCCCC2,-12,-2.6*,4,103
COC(=O)c1c(-c2cccs2)csc1NC(=O)CN1CCOCC1,-19,-0.85,-22,99
Cn1nnc2cc(C(=O)NCc3ccco3)ccc21,-6,-1.1,4,100
CN(CC(=O)Nc1ccc(F)cc1)C(=O)CSc1ccc2c(c1)OCCO2,-24,2,98*,106
CCn1c(=O)c2cc(C(=O)N(CCN(C)C)Cc3ccccc3)sc2c2ccccc21,x,x,x,87*
O=c1c(=Nc2ccccc2O)c(=O)c2ccccc12,-8,-0.9,x,95
O=C(Nc1ccc2c(c1)OCO2)c1cnn2c(C(F)(F)F)cc(-c3ccco3)nc12,-17,-0.05,-7,99
O=C(/C=C/Sc1nc2ccccc2o1)c1ccccc1,-6,0.3,54*,97
SMILES,Mtb MenB inh,AID504770,MbtI inh,Polio RdRp inh
CCc1ccc(CN2CCC(O)CC2)cc1,36*,-0.55,-11,99
CCSc1nnc(CCNC(=O)Nc2ccc(Cl)cc2C(F)(F)F)n1C,-46,-1.9,5,103
O=C(Nc1nccs1)C1CCN(S(=O)(=O)c2cccnc2)CC1,x,-0.75,x,x
CC1Sc2nnc(Cc3ccc(Br)cc3)n2N=C1c1ccc(NS(C)(=O)=O)cc1 (centres undefined),-30,-0.45,26,78*
O=C(c1ccc2c(c1)N(Cc1ccc(Cl)cc1)C(=O)c1ccccc1S2=O)N1CCOCC1 (centres undefined),x,x,x,73*
COc1cc(CN2CCc3nc(N4CCN(c5ccccn5)CC4)ncc3C2)cc(OC)c1OC,x,x,x,102
O=c1cc(-c2c(F)c(F)c(F)c(F)c2F)oc2ccccc12,x,-0.65,x,x
CCC(C(=O)N1CCN(c2ccccc2)CC1)n1nc(C)c2sc3ccccc3c2c1=O (centres undefined),x,x,x,90*
O=C(O)C1CC1(C(=O)O)C(=O)O (centres undefined),-26,0.05,-6,101
COC(=O)C1=C(C)NC(=O)C1(NS(=O)(=O)c1ccc(C)cc1)C(F)(F)F (centres undefined),3,-0.1,-2,99
CN1C(=O)NC(=O)/C(=C\C=C\c2ccco2)C1=O,-268,-0.15,21,105
CCCSc1nc2ccc(S(=O)(=O)N3CCOCC3)cc2[nH]1,-20,-0.1,93*,64*
CCOc1cccc2cc3c(=O)n(-c4ccc(Br)cc4)nc-3oc12,x,-0.2,x,x
COC(=O)c1cnc(NN2C(=O)C=C(C)C2=O)nc1C(F)(F)F,-1,-0.55,53*,97
C=CCC1Cc2ccccc2C(CC=C)N1 (centres undefined),39*,-0.1,-3,100
N#CC1=C2SCN(C3CCCCC3)CN2C(=O)CC1c1c(F)cccc1Cl (centres undefined),x,x,x,69*
CCc1ccc(NC(=O)N(Cc2c[nH]c3ccccc23)C2CCCC2)cc1,-10,0.4,5,101
CCN1C(=O)/C(=C2\SC(=S)N(N)C2=O)c2ccccc21,-106,-1.1,-17,101
C=CCn1c(SCC(=O)N(C)C2CCS(=O)(=O)C2)nc2ccccc2c1=O (centres undefined),-24,-0.35,-4,108
CCCC1=C(C(=O)OCC)C(c2ccccc2)C(C#N)=C(N)O1 (centres undefined),x,-0.7,x,x

# Screening results: PubChem, ICCB-Longwood Screening Facility, Harvard Medical School
